Peg3 promoter = Peg3 promoter activity inhibition; 360,000 tested, 1.7% active; inhibition, % at 20 µM; HeLa PEG-Prom luciferase reporter, luminescence, overnight; AID 588405;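 active = inhibition of at least 50% at 20 µM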
CF NFkB block = inhibitors of cystic fibrosis induced NF-kB; KKLEB NF-kB-GFP reporter, PAF-induced, GFP fluorescence overnight; inhibition, % at 5 µM; 360,000 tested, 0.86% active; AID 588850;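 active = at least 50% inhibition at 5 µM, scaled per plate between neutral and stimulator controls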;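 note: PAF is a Pseudomonas aeruginosa culture filtrate used as stimulus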
MITF TRPM1 inh = MITF TRPM1 promoter inhibition in SK-MEL-5 cells | 330,000 tested, 0.83% active | inhibition, % at 12.5 µM | SK-MEL-5 TRPM1 promoter luciferase, 24 h;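 active = mean inhibition across replicates of 60% or more, whatever share of single replicates reaches that level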
KKLEB tox = counter-screen for CF NF-kB inhibitors: cytotoxicity; KKLEB CF airway cells viability, ATPlite luminescence, overnight; stronger effect = lower value; cells stimulated with P. aeruginosa culture filtrate; activity change (cytotoxicity), % at 5 µM; 360,000 tested, 0.36% active;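 active = corrected activity change at or below -50% at 5 µM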
Shn3 3UTR inh = reduces Shn3 3'UTR luciferase signal in osteoblasts | Clone20 osteoblast Shn3 3'UTR firefly luciferase, 24 h | inhibition, % at 12.5 µM | 360,000 tested, 0.52% active | AID 588674;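 active = mean inhibition of at least 75% with every replicate also reaching 75%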
HIF-2a block = HIF-2a inhibition | 786-0 RCC cells HIF-2a reporter, luciferase luminescence, overnight | inhibition, % at 18.8 µM | 360,000 tested, 0.72% active | AID 624352;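 active = inhibition of the luminescence signal of 40% or more relative to plate controls, in a single-dose primary screen at 18.75 µM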
A number is an active result; – = inactive; · = no result shown. In the library only some 2.8% were active in any assay of this set; here they are far more common.

SMILES	Peg3 promoter	CF NFkB block	MITF TRPM1 inh	KKLEB tox	Shn3 3UTR inh	HIF-2a block
C[C@]12CCC3C(CC[C@H]4C[C@@H](O)CC[C@]34C)C1C[C@@H](Br)[C@H]2O (stereo not given in full)	–	–	·	–	–	–
CN1C(=O)/C(=C/c2ccc(Cl)s2)C(=O)NC1=S	55	66	–	–	–	–
COc1ccc(C(c2nnnn2-c2ccc3c(c2)OCCO3)N2CCC3(CC2)C(=O)NCN3c2ccccc2)cc1 (stereo not given)	–	–	·	–	–	–
COC(=O)C1=C(c2cc3ccccc3s2)C[C@@H]2CC[C@H]1N2C(=O)NC1CCCCC1	–	–	–	–	–	–
COC(=O)C1=C(c2cccc(OC)c2OC)C[C@@H]2CC[C@H]1N2C(=O)N1CCC(C)CC1	–	–	–	–	–	–
COC1C(O)C(C)OC(OC2CCC3(C)C(CCC4C3C(O)CC3(C)C(C5=CC(=O)OC5)CCC43O)C2)C1O (stereo not given)	100.4	85.9	73.3	–	–	73.9
Clc1ccc(C(c2ccc(Cl)cc2)n2cc[n+](CC(OCc3ccc(Cl)cc3Cl)c3ccc(Cl)cc3Cl)c2)cc1 (stereo not given)	101.7	55.7	102.7	–	87.2	97.1
CNc1ccc2nc3ccccc3[n+](C)c2c1	–	–	71.9	–	–	–
C=CCN1C(=O)NC(=O)/C(=C/C=C/c2ccccc2)C1=O	–	–	94	–	–	–
CC(=O)OC1CC(OC2C(O)CC(OC3C(O)CC(OC4CCC5(C)C(CCC6C5CC(O)C5(C)C(C7=CC(=O)OC7)CCC65O)C4)OC3C)OC2C)OC(C)C1OC1OC(CO)C(O)C(O)C1O (stereo not given)	94.7	86.5	70.3	–	–	87.2
COc1ccc(-c2ccc3c(c2)CN(C(=O)C(C)(C)C)Cc2cnnn2-3)cc1	–	–	·	–	–	–
C=CCN1C(=O)NC(=O)/C(=C/c2ccc(OC)c(CSc3ccccn3)c2)C1=O	–	–	–	–	–	–
c1cc2c(cc1N1CCCCC1)C1CC2CCN1 (stereo not given)	–	–	–	–	–	–
CC(C)(O)/C=C/C(=O)C(C)(O)C1C(O)CC2(C)C3CC=C4C(C=C(O)C(=O)C4(C)C)C3(C)C(=O)CC12C (stereo not given)	99	86	·	-62	89	91
COc1ccc(-n2nnnc2C(c2cc3ccccc3o2)N2CCC(n3c(=O)[nH]c4ccccc43)CC2)cc1 (stereo not given)	91.6	–	·	–	–	–
O=C1NCN(c2ccccc2)C12CCN(C(CCc1ccccc1)c1nnnn1Cc1ccccc1)CC2 (stereo not given)	58.6	–	·	–	–	–
CC12CC[C@H]3[C@@H](CCC4(O)C[C@H](O)CCC34/C=N/NC(=O)Cc3ccccc3)C1(O)CCC2C1=CC(=O)OC1 (stereo not given in full)	–	–	–	–	–	–
O=C(c1ccc(N2CC3CC(C2)c2cccc(=O)n2C3)c([N+](=O)[O-])c1)N1CCCC1 (stereo not given)	–	–	–	–	–	–
C=C1C(C)C2C(Cc3ccccc3)NC(=O)C23C(OC(C)=O)C=CC(C)(O)CC(C)CC=CC3C1O (stereo not given)	–	53	–	-67	–	–
Cc1c(CCC(=O)N2C[C@H]3C[C@@H](C2)c2cccc(=O)n2C3)c(=O)oc2c(C)c(O)ccc12	–	–	·	–	–	–
O=C1C(=O)c2ccccc2-c2ccccc21	101.5	83.3	109.8	–	117.2	97.7
O=C(Nc1ccc(F)c([N+](=O)[O-])c1)N1C[C@H]2C[C@@H](C1)c1cccc(=O)n1C2	–	–	–	–	–	–
CC(O)C1C=CC=CC(=O)OC2CC3OC4C5OC5(C)C(O)CC4(COC(=O)C(O)C(C)CCO1)C2(C)C31CO1 (stereo not given)	104.9	83.0	79.2	–	96.5	65.7
C[C@@]12CC[C@@H](c3cc4c(cc3C1)OCO4)N2c1ccccc1	·	·	·	·	·	–
COC(=O)C1CN(C#N)N(c2ccc(Cl)cc2)C12c1ccccc1-c1ccccc12 (stereo not given)	108.6	96.9	97.8	-102.3	96.8	90.4
COC(=O)C1=C(c2ccc(F)cc2OCc2ccccc2)C[C@@H]2CC[C@H]1N2C(=O)NCc1ccc(F)cc1	–	–	–	–	–	–
CN1C(=O)/C(=C\c2ccc(N3CCCCCC3)cc2)C(=O)NC1=S	78	–	–	–	–	–
O=C(O)C(Br)CBr (stereo not given)	–	–	–	–	–	–

Bioassay records deposited in PubChem BioAssay by several laboratories.
